Assay results reported in PubChem BioAssay.
Values joined by “and” are separate entries in the source; they are usually repeats but may differ in a detail not shown here. Equal values may be shown once. A number with no mark means an inactive call. Active and inactive are the calls of the source.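 The calls were made as follows: active = growth inhibition above 50% at the single 2 µM test dose, taken to imply half-maximal potency below 2 µM; inactive = the rest.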

Experiment: antimalarial activity against Dd2 strain (AID 2302);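 also: 0% = DMSO untreated growth and 100% = chloroquine plus artemisinin killed control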
Conditions: P. falciparum Dd2 in RBCs, LDH growth readout, 72 h; at 2 µM; hits give high values
In the case of `COc1ccc(C(C(=O)NC2CCN(C[C@H](O)c3ccnc4ccc(OC)cc34)CC2)N2CCN(Cc3ccccc3)CC2)cc1` (stereo partly specified), the growth inhibition is reported as 72% (active). For `CS(=O)(=O)c1ccc2nc(NC(=O)c3csnn3)sc2c1`, the growth inhibition was 95% (active). With `O=C(/C=C/c1ccc(Cl)c(Cl)c1)NCCCCCN1CCCN(C(=O)Nc2cccc(F)c2)CC1` the growth inhibition was 4%. For `Cn1ccnc1S(=O)(=O)CCNCc1ccc(-c2ccc3ncnc(Nc4ccc(OCc5cccc(F)c5)c(Cl)c4)c3c2)o1`, the growth inhibition was 94% (active). For `Cc1ccccc1C1CCN(C2CCC(NC(=O)/C=C/c3cccc(F)c3)CC2)CC1` (stereo unspecified), the growth inhibition was 38%. For `Cc1nc2ccccc2c(=O)n1NCc1ccc(Cl)c(Cl)c1`, the growth inhibition was 92% (active). For `CCNc1cc(C)nc(Nc2ccc(NS(=O)(=O)c3ccccc3)cc2)n1`, the growth inhibition was 54% (active). In the case of `CCCCCCCc1ccc(-c2c(C)[nH]c(C)c(Cl)c2=O)cn1`, the growth inhibition is reported as 96% (active). With `O=C(C=Cc1cn(-c2ccccc2)nc1-c1cccs1)N1CCN(c2ccncc2)CC1` the growth inhibition was 61% (active). For `O=C(Nc1ccc(C(F)(F)F)cc1)Nc1ccccc1N1CCNCC1`, the growth inhibition was 69% (active). For `CCC(CC(NCCCCNC(=O)c1ccc(NC(=O)c2ccc(Cl)cc2)cc1)c1ccccc1)c1ccccc1OC` (stereo unspecified), the growth inhibition was 76% (active) and 56% (active). Molecule `O=C(/C=C/c1ccc(Cl)c(Cl)c1)NCCCCCN1CCC(NC(=O)Nc2cccc(C(F)(F)F)c2)CC1` has a growth inhibition of 11%. For `Cc1noc(C)c1-c1ccc2c(Nc3ccccc3C(C)(C)C)c(C(=O)NCc3ccc(OC(C)C)cc3)cnc2c1`, the growth inhibition was 98% (active). With `FC(F)(F)c1cccc(CNCCCCCNCc2ccc(Cl)cc2)c1` the growth inhibition was 15%. With `C[C@@H]1CN(c2nc(NCCc3ccc(O)cc3)nc(NCc3ccccc3-c3ccc(C(F)(F)F)cc3)n2)C[C@H](C)N1` the growth inhibition was 68% (active). With `CC1(CCc2ccccc2)N=C(N)N=C(N)C1c1ccc(Cl)c(Cl)c1` (stereo unspecified) the growth inhibition was 39%. For `CCN(CC)C(=NCCCCCCN=C(NC(N)=NCc1cccc(Cl)c1)N(CC)CC)NC(N)=NCc1cccc(Cl)c1`, the growth inhibition was 99% (active). With `Cc1nc(-c2ccc(-c3ccc(NC(=O)c4coc5ccc(N6C[C@@H](C)N[C@@H](C)C6)cc45)cc3)c(C)c2)no1` the growth inhibition was 88% (active). `COc1ccc(CCn2c(=N)c(C(=O)NCc3cccnc3)cc3c(=O)n4cccc(C)c4nc32)cc1` showed a growth inhibition of 12%. For `O=C(NCC1CCN(Cc2ccc(F)cc2)C1)c1cc(-c2cccc(C(F)(F)F)c2)cs1` (stereo unspecified), the growth inhibition was 18%. Molecule `c1ccc(COc2ccc(C3CCCCC3)cc2)nc1` has a growth inhibition of 1%. For `Clc1ccc2c(NCCNc3ccnc4cc(Cl)ccc34)ccnc2c1`, the growth inhibition was 96% (active). For `NC1=NC(c2ccccc2)(c2ccccc2)C(=O)N1CC1CCC1`, the growth inhibition was 74% (active). For `CCc1cn2c3c(cc(C(=O)N[C@@H](Cc4cc(F)cc(F)c4)[C@H](O)CNC4CC4)cc13)N(C)S(=O)(=O)CC2`, the growth inhibition was 99% (active). With `CCNc1cc(C(=O)N[C@@H](Cc2ccc(F)c(F)c2)[C@H](O)CNCc2cccc(OC)c2)cc(N2CCCCS2(=O)=O)c1` the growth inhibition was 85% (active). In the case of `CN(C)CCOc1cc(NC(=O)Nc2ccc(-c3ccncc3)c(C(F)(F)F)c2)ccc1Cl`, the growth inhibition is reported as 79% (active). `COc1c(C2CCN(CCCCNC(=O)c3noc(-c4ccc(C#N)cc4)n3)CC2)ccc2c1CCCC2` showed a growth inhibition of -2%. In the case of `CC1(C)N=C(N)N=C(N)N1OCCCCOc1ccccc1`, the growth inhibition is reported as 95% (active). In the case of `O=C(Nc1cccc(-c2cccc(-c3nc4ccccc4[nH]3)c2)c1)N[C@@H]1C[C@H]1c1ccccc1`, the growth inhibition is reported as 22% and 27%. Work on `COc1cc(F)c2ncc(Cl)c([C@H](O)CN3CCC(NCc4cc5c(cn4)OCCO5)CC3)c2c1` yielded a growth inhibition of 49%. Work on `CN1CCCN(Cc2ccc(-c3cccc(NC(=O)c4ccc(F)cc4)c3)cc2)CC1` yielded a growth inhibition of 8%. Work on `COc1cccc(CNC(=O)c2cnc(N3CCN(c4ccncc4)CC3)c(Cl)c2)c1` yielded a growth inhibition of 12%. In the case of `COc1ccc(CNCc2ccccc2)cc1-c1ccc(S(=O)(=O)NCCN2CCCC2)cc1`, the growth inhibition is reported as 39%. For `O=C(Nc1cc(Cl)c(Cl)cc1NC(=O)c1cccc(-c2ccccc2)c1O)c1cccc(-c2ccccc2)c1O`, the growth inhibition was 100% (active). For `CCc1c(C)nc2nc(Cc3cccc(F)c3)nn2c1N1CCN(c2ccccn2)CC1`, the growth inhibition was 98% (active). For `Cn1ncc2c3c(CCN4CCC(NCc5cc6c(cn5)OCCO6)CC4)c(Cl)cnc3ccc21`, the growth inhibition was 34%.
